# Results from PubChem BioAssay (NCATS).
# Results filed as inconclusive are left out. A call without a number means that no potency is given here. A number with no mark means an inactive call. Active and inactive are the calls of the source. The call rests on the fitted dose curve; in most records, active means well fitted inhibition curve with a large enough effect; inconclusive means small, poorly fitted or top-dose-only effect; inactive means no such curve, though single readings can be large or run the other way.
# Experiments:
# [1] = system: Zika virus NS2B-NS3 protease (unlinked complex); assay: Primary screen GU Rhodamine qHTS for Zika virus inhibitors: Unlinked NS2B-NS3 protease assay (AID 1347159); further: nearly all actives have a fitted effect of over 60% in size
# Procedure, shortened: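 Enzyme 25 nM in Tris-HCl pH 8.0 + 0.01% Tween 20; compounds up to 114 microM, 15 min RT dark; + Rhod110 substrate 1.5 microM; read t0 and 15 min; delta fluorescence → % inhibition → 4-parameter Hill fit.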
# [2] = system: Zika virus NS2B-NS3 protease (linked construct); assay: Primary screen NINDS Rhodamine qHTS for Zika virus inhibitors (AID 1347160); further: nearly all actives have a fitted effect of over 55% in size
# Procedure, shortened: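 Enzyme (25 nM, linked NS2B-NS3) was preincubated 15 min with compound in 10 mM Tris-HCl pH 8.0, 0.01% Tween 20. Rhodamine110 substrate (1.5 microM) was then added and fluorescence read at start and after 15 min.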
SMILES,Potency [1],Potency [2],"activity change, negative = inhibition [1]",outcome [2]
C=C1C(OC(C)=O)CCC2(C)CC3(OC)OC(=O)C(C)=C3CC12 (centres undefined),inactive,inactive,–,–
C/C=C/C=C/C(=O)N1CC[C@]23c4ccccc4N[C@H]4N(C)c5cccc6c5[C@@]42CCN([C@H]6C2OC2(C)C)[C@H]13 (some centres undefined),inactive,inactive,–,–
Cc1c(C(=O)N2CCOc3ccc(-c4ccc(N)nc4)cc3C2)ccc(S(C)(=O)=O)c1F,inactive,inactive,–,–
NC(=O)[C@H](O[C@@H]1O[C@H](CO)[C@@H](O)[C@H](O)[C@H]1O)c1ccccc1,inactive,inactive,–,–
CC(C)(O)C1CCC(C)(C2CCC3(C)C4CCC5C(C)(C(=O)OC6OC(CO)C(O)C(O)C6O)C(O)CC(O)C56CC46CCC23C)O1 (centres undefined),inactive,inactive,–,–
O=C(NCc1cccc(O)c1)c1cc2cc(F)ccc2[nH]1,inactive,inactive,–,–
C/C=C/C(O)C1OC(=O)CC1Nc1ccc(C(=O)O)cc1 (centres undefined),inactive,inactive,–,–
COC(=O)[C@@]1(c2ccc(C)cc2)C[C@H]1CN1CCC(O)(c2ccccc2)CC1,inactive,inactive,–,–
C[C@H](NC(c1cccc2[nH]c(=O)c(=O)[nH]c12)P(=O)(O)O)c1ccc(Br)cc1 (some centres undefined),inactive,inactive,–,–
CC[C@H](C)[C@H](NC(=O)[C@H]([C@@H](C)CC)N(C)C(C)=O)C(=O)N[C@H](C(=O)N[C@@H](CC(C)C)C(=O)[C@@]1(C)CO1)[C@@H](C)O,inactive,inactive,–,–
C=C(C)C1CC[C@]2(C(=O)O)CC[C@]3(C(=O)O)[C@H](CCC4[C@@]5(C)CC[C@H](O)C(C)(C)C5CC[C@]43C)C12 (some centres undefined),inactive,inactive,–,–
C=C(C(=O)O)C1CC(O)C2(C)CCCC(=C)C2C1 (centres undefined),inactive,inactive,–,–
COc1cc(-c2ncn(/C=C\C(=O)OC(C)C)n2)cc(C(F)(F)F)c1,inactive,inactive,–,–
CC1(C)CC[C@]2(C(=O)O)[C@H](O)C[C@]3(C)C(=CCC4[C@@]5(C)CC[C@H](O[C@@H]6O[C@H](CO[C@@H]7OC[C@H](O)[C@H](O)[C@H]7O[C@@H]7OC[C@@H](O)[C@H](O)[C@H]7O)[C@@H](O)[C@H](O)[C@H]6O[C@@H]6O[C@H](CO)[C@@H](O)[C@H](O)[C@H]6O)C(C)(C)C5CC[C@]43C)[C@@H]2C1 (some centres undefined),inactive,inactive,–,–
Cc1cc(OCc2nnc(SC3CCCC3)n2-c2cccnc2)ccc1-c1ccc(S(C)(=O)=O)cc1,inactive,inactive,–,–
CCS(=O)(=O)N1CCN(c2ccc(Nc3ncc(C(N)=O)c(NC4CC4)n3)cc2)CC1,inactive,inactive,–,–
COc1nc2sc(C(=O)NC3CC3)c(N)c2c(C)c1Cl,inactive,inactive,–,–
C[C@@H]1C(=O)O[C@H]2C[C@]34[C@H]5C[C@@H](C(C)(C)C)[C@]36[C@@H](OC(=O)[C@H]6O)O[C@]4(C(=O)O5)[C@]21O,inactive,inactive,–,–
CN(C)c1nc(NC2CCC(NCCc3ccc(Br)cc3OC(F)(F)F)CC2)nc2ccccc12 (centres undefined),inactive,inactive,–,–
COc1cc(NC(=O)Nc2cccc(CNC(=O)O[C@H]3CCOC3)c2)ccc1-c1cnco1,inactive,inactive,–,–
CC(=O)N[C@H]1[C@H](O[C@H]2CC[C@@]3(C)C(CC[C@]4(C)C3CC=C3C5CC(C)(C)CC[C@]5(C(=O)O)[C@H](O)C[C@]34C)C2(C)C)O[C@H](CO[C@@H]2OC[C@H](O)[C@H](O)[C@H]2O[C@@H]2OC[C@@H](O)[C@H](O)[C@H]2O)[C@@H](O)[C@@H]1O (some centres undefined),inactive,inactive,–,–
Cc1c[nH]c2nccc(Oc3c(F)cc(Nc4cc(Cl)nc(N)n4)cc3F)c12,inactive,inactive,–,–
Cc1nc(Nc2n[nH]c3c2CN(C(=O)NC(CN(C)C)c2ccccc2)C3(C)C)c2sccc2n1 (centres undefined),inactive,inactive,–,–
CCCNc1ccc2ncc(-c3ccc4[nH]ncc4c3)n2n1,inactive,inactive,–,–
O=C(O)c1cn(C2CC2)c2cc(N3C[C@@H]4C[C@H]3CN4)c(F)cc2c1=O,inactive,inactive,–,–
CCC(Nc1ncnc2nc[nH]c12)c1nc2cccc(F)c2c(=O)n1-c1ccccc1 (centres undefined),inactive,inactive,–,–
CC1(C)CC[C@]23CO[C@@]4(CCC5[C@@]6(C)CC[C@H](O[C@@H]7OC[C@H](O[C@@H]8O[C@H](CO)[C@@H](O)[C@H](O)[C@H]8O)[C@H](O)[C@H]7O[C@@H]7O[C@H](CO)[C@@H](O[C@@H]8O[C@H](CO)[C@@H](O)[C@H](O)[C@H]8O)[C@H](O)[C@H]7O)[C@@](C)(CO)C6CC[C@@]5(C)[C@]4(C)C[C@H]2OC2OCC(O)C(O)C2O)C3C1 (some centres undefined),–,–,15.7% [at 19.1 µM],inactive [at 10.7 µM]
